Bioassay records as filed in PubChem BioAssay.
Sampled rows, rich in hits. Any-hit rate of the full collection: about 4.3%.
GLP1R ag: activates the human GLP-1 receptor | Potency, µM (doses to about 45.6 µM), usual class: activators | actives 0.007% (n = 380,000) | HEK293 GLP-1R CRE-luciferase, luminescence, 4-6 h; cells express a hypersensitive GLP-1R form
DRD3 antagonist: D3 dopamine receptor (human) antagonism | D3R cells, DiscoveRx beta-arrestin luminescence, antagonist mode; hits give low values | actives 2.5% (n = 360,000) | max response, negative = inhibition, %; in the data active means max response below about -50%; inconclusive means no clear call, values can overlap the other calls
Target sequence (P35462 whole entry, looked up): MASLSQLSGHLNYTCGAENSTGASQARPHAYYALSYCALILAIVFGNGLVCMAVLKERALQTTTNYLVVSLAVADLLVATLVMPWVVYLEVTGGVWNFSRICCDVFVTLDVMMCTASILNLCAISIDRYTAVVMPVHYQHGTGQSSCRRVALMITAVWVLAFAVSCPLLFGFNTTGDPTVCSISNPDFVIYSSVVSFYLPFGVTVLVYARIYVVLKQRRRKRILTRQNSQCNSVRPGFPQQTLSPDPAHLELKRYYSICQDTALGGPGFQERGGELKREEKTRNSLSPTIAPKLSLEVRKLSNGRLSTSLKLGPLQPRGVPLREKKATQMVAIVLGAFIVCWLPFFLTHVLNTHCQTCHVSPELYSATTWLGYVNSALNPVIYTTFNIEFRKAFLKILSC
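Cells plated overnight at 1500 cells/well, then exposed to library compounds with dopamine controls for 90 minutes at 37 degrees C. DiscoveRx reagent added for 30–60 minutes at room temperature; luminescence read, quantitative HTS format.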
GLP1R inv ag: GLP-1 receptor (human) inverse agonism. actives 1.6% (n = 410,000). HEK293 GLP-1R CRE-luciferase, luminescence, 24 h; GLP-1R form is constitutively active. Potency, µM (highest dose often 38.3 µM), most hits filed as inhibitors; further: nearly all actives have a fitted effect of over 55% in size
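Inverse agonism was detected as reduced cAMP-driven luciferase luminescence after 24 h compound treatment. The cells were HEK293 clones expressing constitutively active human GLP-1R with the reporter. Reporter-only and GPR119 cell lines served as counterscreen controls.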
D3 ag: activates the human D3 dopamine receptor. AID 652048. max activation, %. D3R DiscoveRx beta-arrestin cells, luminescence, 90 min. actives 0.58% (n = 410,000); in the data active means max activation above about 30%
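Agonist mode: compounds and dopamine controls were applied to plated cells for 90 min at 37 degrees C after an overnight attachment at 1500 cells/well. Luminescent read-out followed 30 - 60 minutes at room temperature with DiscoveRx detection reagent.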
Hits are given with their value; - = inactive; ? = inconclusive; . = not tested or not shown. Unless noted, the call rests on the fitted dose curve; in most records, active means well fitted curve in the direction sought with a large enough effect; inconclusive means small, poorly fitted or top-dose-only effect, or another doubt; inactive means no such curve, though single readings can be large; an effect the other way counts as inactive or inconclusive.

SMILES	GLP1R ag	DRD3 antagonist	GLP1R inv ag	D3 ag
CCC1CCCCN1C(=O)COc1ccc(N(C)S(=O)(=O)c2ccc(C)cc2)cc1 (stereo not given)	-	-	3.2µM	-
COc1cccc2c1C(=O)c1c(O)c3c(c(O)c1C2=O)C[C@](O)(C(C)=O)C[C@H]3O[C@@H]1C[C@@H](N)[C@@H](O)[C@@H](C)O1	-	-	2.8µM	-
CC(C)C[C@@H](CSc1ccc(Br)cc1)N1CCN(CC(C)C)CCC1=O	-	-50.3	?	-
CC(C)c1ccc(NC(=O)N2CCN(S(=O)(=O)c3ccccc3)CC2)cc1	-	-	5.6µM	-
CCn1c(SCC(=O)NC)nnc1C(C)C	-	-52	-	-
COc1ccc(-c2cc(C(F)(F)F)nc(S(C)(=O)=O)n2)cc1	-	-75	?	-
C=C(C(=O)c1ccccc1)C(NC(C)(C)C)c1ccccc1 (stereo not given)	-	-	5µM	-
Cc1ccc(S(=O)(=O)N(Cc2ccc(F)cc2)Cc2ccco2)cc1	-	-	?	-
Cc1ccc(C(=O)NCCN2CCCC2)cc1	-	?	-	-
COc1ccc(NC(=O)Cn2cc(S(=O)(=O)N3CCN(c4ccccc4F)CC3)c3ccccc3c2=O)cc1Cl	.	.	-	-
COc1ccc(NC(=O)CCCNC(=O)Cn2cnc3sc(C)c(C)c3c2=O)cc1OC	-	-	-	31
Cc1cc(-c2cccs2)c2c(n1)sc1c(=O)[nH]c(=O)[nH]c12	-	-84	-	-
O=C(CCCN1C(=O)/C(=C/c2ccccc2)SC1=S)N1CCOCC1	-	-	8.91µM	-
Cc1cccc(C2c3[nH]c4ccccc4c3CCN2C(=O)Cc2nc(-c3ccccc3)n[nH]2)n1 (stereo not given)	-	-	11µM	-
CN1CCN(C2=C(Cl)C(=O)N(Cc3ccccc3)C2=O)CC1	-	-	-	-
CCS(=O)(=O)c1ccccc1C(=O)N(Cc1cccnc1)c1nc2cc(C)c(C)cc2s1	.	.	?	-
S=C(NCCCN1CCOCC1)N1CCN(c2nc(-c3ccccc3)cs2)CC1	-	-	?	-
COc1ccc(Cl)cc1-c1n[nH]c(=S)o1	-	-83.8	-	-
CCOc1ccc(C2c3[nH]c4ccccc4c3CCN2C(=O)Cc2cccc(OCC)c2OCC)cc1 (stereo not given)	.	.	6.3µM	-
CC(C)OCCCNC(=O)Cn1ncc2c(=O)oc3ccccc3c21	-	-	-	-
CCCCNC(=O)c1cc(C)nn1-c1ccccc1	-	-	-	-
O=C(NCc1ccccc1F)C12CC3CC(CC(C3)C1)C2	-	-	-	-
COc1cc(OC)c(OC)cc1CN1CCCC(C(=O)N2CCCCC2)C1 (stereo not given)	-	?	-	-
Cc1ccc(-c2nc(CS(=O)(=O)CC(=O)NCCCN(Cc3ccccc3)C(C)C)c(C)o2)cc1	-	-	4.5µM	-
CCc1ccc(C2C(C#N)=C(N)C(C#N)(C#N)C3=CCC(C(C)(C)C)CC32)cc1 (stereo not given)	-	-93	?	-
SMILES	GLP1R ag	DRD3 antagonist	GLP1R inv ag	D3 ag
CCOc1ccc(N=Nc2c(=O)[nH]n3c(=O)cc(C)[nH]c23)cc1	-	-	-	-
CNC(=O)C1Cc2c(-c3ccc(Cl)cc3)ccnc2O1 (stereo not given)	-	-57.3	-	-
COCCn1c(CNC(=O)c2cc(OC)c(OC)c(OC)c2)nc2cccnc21	.	.	-	-
CC1(C)CC(=O)CC2(C1)NCC(c1ccccc1)c1c2[nH]c2ccccc12 (stereo not given)	-	-	10µM	-
O=C(/C=C/c1ccc(Cl)cc1)Nc1ccc(CN2CCOCC2)cc1	-	-	?	-
CC(NCC1COc2ccccc2O1)C1COc2ccccc2O1 (stereo not given)	-	-63	?	-
COc1cc(CNCc2ccccn2)ccc1OCc1ccc(Cl)c(Cl)c1	-	-	?	-
CN(CC1CCN(CCc2cccc(C(F)(F)F)c2)CC1)C(=O)c1ccc(F)cc1	-	-86.6	?	-
Cc1sc2ccccc2c1CNC[C@H]1O[C@@H](n2cnc(C(N)=O)n2)[C@H](O)[C@@H]1O	-	-	-	48
C=C(C)c1cccc(C(C)(C)NC(=O)Nc2nnc(C(C)C)s2)c1	-	-	10µM	-
O=C(Nc1ccc(F)cc1F)Nc1csc2ccccc12	-	-	10µM	-
COc1cc(C(C[N+](=O)[O-])c2c(N)n(C)c(=O)n(C)c2=O)ccc1O (stereo not given)	-	-	-	-
O=C(Nc1ncccn1)C12CC3CC(CC(C3)C1)C2	-	-	-	-
Cc1ccccc1-c1n[nH]c(=S)o1	-	-	-	-
O=C(CCNS(=O)(=O)c1cccc2nsnc12)NCc1ccccc1Cl	-	-	-	-
COC(=O)[C@@H]1[C@@H](C)N(Cc2ccccc2)C(=O)N[C@H]1c1ccccc1	-	-	-	-
COc1cccc(NC(=S)N(CCc2ccc(OC)c(OC)c2)Cc2ccccn2)c1	-	-53	-	-
COc1cc(/C=C/CN2CCC(CO)(CC3CCCCO3)CC2)ccc1O (stereo not given)	-	-66.8	-	-
O=C(CCCNS(=O)(=O)c1ccc(Cl)c(Cl)c1)NCCc1ccccn1	-	-	-	-
Cc1nn(CC(=O)NCc2ccccc2Cl)c(=O)c2cccn12	.	.	-	-
COc1ccc(C(CNC(=O)C(C)c2ccc3cc(OC)ccc3c2)N(C)C)cc1 (stereo not given)	-	-76	?	-
Cc1ccc(C(=O)C(C)OC(=O)c2cc3cc([N+](=O)[O-])ccc3oc2=O)cc1 (stereo not given)	-	-99	-	-
Cc1cccc(NC(=O)COC(=O)c2ccc3nc(C)c(C)nc3c2)c1	-	-58	-	-
CCOc1cccc(CNC(=O)c2ccc(N3CCCC3)c(NC(=O)NCc3ccc(F)cc3)c2)c1	.	.	-	-
Cc1ccc(NC(=O)CSc2nnc(-c3cc4occc4n3C)n2-c2ccccc2C)c(C)c1	.	.	?	-
SMILES	GLP1R ag	DRD3 antagonist	GLP1R inv ag	D3 ag
COC(=O)CCS(=O)(=O)c1nc(-c2ccccc2)cc(C(F)(F)F)n1	-	-78	?	-
CN(C)C/C=C/C(O)(c1ccccc1)c1ccccc1	-	-	-	-
COc1ccc(N=C2SCC(c3ccc([N+](=O)[O-])cc3)=NN2CCO)cc1	-	-	?	-
CCOc1cccc(OCCOCCN2CCCC2)c1	-	?	-	-
COc1ccc(S(=O)(=O)N2CCN(C(=O)c3c(C)nn(-c4ccccc4)c3Cl)CC2)cc1	-	-	-	-
CCc1ccc(CNC(=O)c2ccc3c(c2)c(C)c(C)n3Cc2ccccc2)cc1	.	.	10µM	-
CCc1ccccc1OCC(=O)Nc1cccc(S(=O)(=O)N2CCCC2)c1	-	-	11µM	-
Cc1ccc(/C=N\Nc2nc3ccc(Cl)cc3[nH]2)o1	-	-	5µM	-
